Measured values: PubChem BioAssay (NCATS)
*1 amine or outer side, *2 acyl side, *3 side chain or, on linkers, in order; H or OH if unused. Where a SMILES comes first, the peptide text is derived from it. Bridges are numbered along the chain shown (N, C = ends). Roman numbers before positions name the chains, in order. [ ]: non-standard residue; d: D form. ξ: configuration not given here. Actinocin(9to1) = Cc1c2oc3c(C)ccc(C(=O)[*:1])c3nc-2c(C(=O)[*:2])c(N)c1=O; ξNMeV = CNC(C(=O)O)C(C)C; ξV = CC(C)C(N)C(=O)O; Sar = CNCC(=O)O

Assay: Cell Proliferation Assay against the HBL1 Cell Line (AID 651646);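 further: cells exposed to compound for 48 h before reading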
Conditions: HBL1 DLBCL cells; at 46.1 µM (top of the series) unless noted
Excerpt: One class of targeted therapeutics showing early clinical success in killing of ABC DLBCL lines are small molecule inhibitors of the Bruton tyrosine kinase (BTK) 11.
Prior to any combination assays, using an NCATS developed oncology compound library called the Mechanism of Interrogation Plate (MIPE), two well studied ABC DLBCL lines (TMD8 and HBL1) were screened using a cell viability assay (CellTiterGlo) and a 12-point titration series for each single agent. These initial experiments offered insight into the concentration range that offered the best coverage of activity and non-activity to assure relevant data is generated. In addition to the viability signature associated with this library, we examined the apoptotic response of each agent versus the TMD8 line as judged by caspase 3/7 activation. Activity was assayed at both 8 and 16 hour time-points to gain an appreciation of which agents induced an apoptotic response in a reasonable timeframe from a therapeutic exposure perspective. MIPE was also assayed for single agent viability in a human mesenchymal stem cell (hMSC) line as a surrogate of each library member's potential therapeutic index.
A total of 500 log growing HBL1 cells are seeded per well in 5 uL of a RPMI with glutamine (or Glutamax), without phenol red plus 5% FBS and 1X Pen/Strep into 1536 -solid white high base tissue culture treated Greiner One Bio Plates (789173-F) using a multidrop combi dispenser and a small sterile cassette. Compounds and controls totaling 23nL per well (negative control DMSO and positive control 9.2 uM Bortezomib-final) are immediately added to the plates using a 1536 head pin tool from Kalypsys. The plates are then covered with stainless steel gasket lids from Kalypsys and incubated for 48 hours at 37C under 95% relative humidity with 5% CO2. After 48 hours, the plates are removed and allowed to reach room temperature before 3 uL of Cell Titer Glo reagent (Promega) is added using an Aurora Flying Reagent Dispenser Bioraptor. The plates are then spun at 1000 rpms to remove bubbles and incubated for 15 minutes at room temperature before read on a ViewLux using a luminescent filter with a 10 second exposure. The relative luciferase units are used to calculated percent activity using DMSO as 100% and Bortezomib as 0%.

SMILES	viability, percent of control
Cc1c2oc3c(C)ccc(C(=O)N[C@@H]4C(=O)NC(C(C)C)C(=O)N5CCC[C@H]5C(=O)N(C)CC(=O)N(C)C(C(C)C)C(=O)O[C@@H]4C)c3nc-2c(C(=O)N[C@@H]2C(=O)NC(C(C)C)C(=O)N3CCC[C@H]3C(=O)N(C)CC(=O)N(C)C(C(C)C)C(=O)O[C@@H]2C)c(N)c1=O (stereo not given in full) (I: T[ξV]P[Sar][ξNMeV] / II: T[ξV]P[Sar][ξNMeV]; ester I:1-I:C, II:1-II:C; linker I:N-II:N via Actinocin(9to1))	21.5%
CCCCCCCCCCCCCCCCCCOP(=O)([O-])OC1CC[N+](C)(C)CC1	93.3% [at 29.8 µM]
CCC1(O)CC2CN(CCc3c([nH]c4ccccc34)[C@@](C(=O)OC)(c3cc4c(cc3OC)N(C=O)[C@H]3[C@](O)(C(=O)OC)[C@H](OC(C)=O)[C@]5(CC)C=CCN6CC[C@]43[C@@H]65)C2)C1 (stereo not given in full)	22.9%
O=c1cc(C2=CC=CC3Sc4ccccc4SC23)oc(N2CCOCC2)c1 (stereo not given)	31.5%
NC(=O)Nc1cc(-c2ccc(CN3CCOCC3)c(F)c2)sc1C(=O)N[C@H]1CCCNC1	10.1%
CC[C@@H](C(=O)O)C1CC[C@H](C)C([C@@H](C)[C@H](O)[C@H](C)C(=O)[C@H](CC)C2O[C@]3(C=C[C@@H](O)[C@]4(CC[C@@](C)(C5CC[C@](O)(CC)[C@H](C)O5)O4)O3)[C@H](C)C[C@@H]2C)O1 (stereo not given in full)	11.4%
C[C@@H]1CCN(C(=O)CC#N)C[C@@H]1N(C)c1ncnc2[nH]ccc12	97.5%
CN(NC(=O)CC(=O)NN(C)C(=S)c1ccccc1)C(=S)c1ccccc1	60.8%
O=C(O)CC/C=C\CC[C@H]1[C@@H](N2CCCCC2)[C@@H](O)C[C@@H]1OCc1ccc(-c2ccccc2)cc1	105%
CCOc1cc2ncc(C#N)c(Nc3ccc(OCc4ccccn4)c(Cl)c3)c2cc1NC(=O)/C=C/CN(C)C	1.48%
COC(=O)C1=C(C)NC(C)=C(C(=O)OCCCN2CCC(c3ccccc3)(c3ccccc3)CC2)[C@H]1c1cccc([N+](=O)[O-])c1	1.4%
CCC1(Cc2ccc(N)cc2)CCC(=O)NC1=O (stereo not given)	97.3% [at 92.2 µM]
Cc1nnc(C(C)C)n1C1CC2CCC(C1)N2CC[C@H](NC(=O)C1CCC(F)(F)CC1)c1ccccc1 (stereo not given in full)	87.3%
CC(NC(=O)Cc1cc(F)cc(F)c1)C(=O)NC(C(=O)OC(C)(C)C)c1ccccc1 (stereo not given)	103%
CNC1CCN(C(Cc2cccc(-c3ccncc3)c2)C(=O)c2sc3c(F)ccc(F)c3c2Cl)CC1 (stereo not given)	0.927%
